Screening data from PubChem BioAssay.
Cdc42 wt GTP: modulators of GTP binding to wildtype Cdc42, primary screen, biochemical, multiplex bead flow cytometry, Bodipy-GTP; Cell division control protein 42 homolog (Homo sapiens), P60953; GST-Cdc42 beads; actives lie on both sides; percent activity (GTP binding), % at 10 µM; 190,000 tested, 0.2% active;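 active means percent activity GTP binding at least 20 points away from the 100% baseline, either down as inhibitor or up as activator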;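 further: median bead fluorescence of bound Bodipy-FL-GTP at 100 nM; 0% = excess unlabeled GTP control and 100% = no compound control; below 100% means less GTP binding so inhibitor and above means activator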
Target sequence (P60953 whole entry, looked up): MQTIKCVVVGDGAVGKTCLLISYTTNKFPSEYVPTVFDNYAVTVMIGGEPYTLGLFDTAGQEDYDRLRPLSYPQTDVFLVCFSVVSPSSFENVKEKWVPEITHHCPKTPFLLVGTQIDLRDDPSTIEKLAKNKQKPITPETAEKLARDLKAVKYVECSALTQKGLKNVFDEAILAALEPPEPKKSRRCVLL
Rab7 wt modul: modulators of GTP binding to Rab7, primary screen, biochemical, wildtype, multiplex bead flow cytometry | Rab7 GTPase wild type (dog), Bodipy-FL-GTP binding | GST-Rab7 beads, fluorescent GTP binding; actives lie on both sides; untreated = 100%, excess cold GTP = 0% | GTP binding activity (percent of control), % at 10 µM | 190,000 tested, 0.055% active | AID 758, 2007;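 active means fluorescent GTP binding to Rab7 beads changed by at least 20 points from the 100% baseline, either direction, mostly lower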;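 further: median green fluorescence of bound Bodipy-FL-GTP per Rab7 bead population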
Rac1 mut GTP: GTP binding modulators of activated mutant Rac1, primary screen, biochemical, bead-based flow cytometry, multiplex, fluorescent GTP. Ras-related C3 botulinum toxin substrate 1 (Homo sapiens), P63000. GST-Rac1 activated beads; actives lie on both sides; 100% means binding = to untreated wells. percent activity (GTP binding), % at 10 µM. 190,000 tested, 0.11% active. AID 764, 2007;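 active means GTP binding at least 20 percentage points away from the 100% baseline, in either direction, so actives lie on both sides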
HRas wt GTP: modulators of GTP binding to HRas wildtype, primary screen, biochemical, bead-based flow cytometry, multiplex. GTPase HRas (Homo sapiens), P01112. GST-Ras wt beads, Bodipy-FL-GTP binding; actives lie on both sides. GTP binding activity, % at 10 µM. 190,000 tested, 0.14% active. AID 759, 2007;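 active means GTP binding activity at least 20% away from the 100% baseline, either lowered as inhibitor or raised as activator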;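 further: 0% = unlabeled GTP competition control and 100% = no-compound control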
Target sequence (P01112 whole entry, looked up): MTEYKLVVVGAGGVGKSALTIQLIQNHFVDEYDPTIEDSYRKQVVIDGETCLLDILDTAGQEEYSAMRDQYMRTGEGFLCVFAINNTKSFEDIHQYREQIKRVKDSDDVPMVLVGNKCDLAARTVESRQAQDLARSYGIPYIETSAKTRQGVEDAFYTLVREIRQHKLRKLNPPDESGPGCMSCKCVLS
Rab2 wt GTP: modulators of GTP binding to Rab2A wildtype, primary screen, biochemical, dog, bead-based flow cytometry, multiplex; 190,000 tested, 0.19% active; GST-Rab2 wt beads, Bodipy-GTP binding; GTP binding activity, % at 10 µM; Ras-related protein Rab-2A (Canis lupus familiaris), P61105; AID 760, 2007;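 active means GTP binding activity at least 20 points away from 100%, either lowered or raised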;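 further: 0% = beads with excess unlabeled GTP and 100% = no-compound control corrected for plate trend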
Rac1 wt GTP bind: wildtype Rac1 GTP binding modulators, primary screen, biochemical, GST-Rac1 beads, flow cytometry, multiplex. AID 757, 2007. 190,000 tested, 0.27% active. Ras-related C3 botulinum toxin substrate 1 (Homo sapiens), P63000. fluorescent GTP binding; actives lie on both sides; 0 = cold GTP competed, 100 = untreated. GTP binding activity (% of control), % at 10 µM;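 active means GTP binding activity at least 20 points away from the 100% control level, either lower or higher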
* = called active by the depositor; [ ] = dose if it differs, or a comment. An excerpt weighted towards active compounds, which were near 0.4% of everything screened.

How did COc1cc(NS(=O)(=O)c2ccc(Nc3nc(-c4ccccc4)cs3)cc2)nc(OC)n1 do in these assays?
Cdc42 wt GTP: 71*; Rab7 wt modul: 80; Rac1 mut GTP: 82; HRas wt GTP: 79*; Rab2 wt GTP: 77*; Rac1 wt GTP bind: 73*

What do the screens show for `CC(C)(C)c1nnc(NC(=O)c2cccnc2)s1`?
Cdc42 wt GTP: 99; Rab7 wt modul: 111; Rac1 mut GTP: 95; HRas wt GTP: 103; Rab2 wt GTP: 104; Rac1 wt GTP bind: 106

Results for OC(c1cccc(OCc2ccccc2)c1)c1nnc(-c2ccccc2)o1 (stereo unspecified) ?
Cdc42 wt GTP: 100; Rab7 wt modul: 98; Rac1 mut GTP: 95; HRas wt GTP: 97; Rab2 wt GTP: 97; Rac1 wt GTP bind: 103

Results for Cc1cccc(OCC(=O)N/N=C/c2ccc3c(c2)OCO3)c1 ?
Cdc42 wt GTP: 77*; Rab7 wt modul: 92; Rac1 mut GTP: 78*; HRas wt GTP: 85; Rab2 wt GTP: 83; Rac1 wt GTP bind: 82

Results for COc1ccc(-c2nnc3sc(-c4ccco4)nn23)cc1OC ?
Cdc42 wt GTP: 101; Rab7 wt modul: 101; Rac1 mut GTP: 96; HRas wt GTP: 101; Rab2 wt GTP: 99; Rac1 wt GTP bind: 98

Results for COc1ccc2[nH]c3nc(SCC(=O)Nc4ccc5c(c4)OCO5)nnc3c2c1 ?
Cdc42 wt GTP: 74*; Rab7 wt modul: 85; Rac1 mut GTP: 87; HRas wt GTP: 74*; Rab2 wt GTP: 72*; Rac1 wt GTP bind: 87

What do the screens show for `Nc1[nH]n2c(=O)c3c(nc2c1N=Nc1ccccc1)CCCC3`?
Cdc42 wt GTP: 72*; Rab7 wt modul: 94; Rac1 mut GTP: 85; HRas wt GTP: 73*; Rab2 wt GTP: 71*; Rac1 wt GTP bind: 85

Results for Cc1sc2ncnc(Sc3ccccc3C(=O)O)c2c1C ?
Cdc42 wt GTP: 137*[activator]; Rab7 wt modul: 122*[activator]; Rac1 mut GTP: 132*[activator]; HRas wt GTP: 124*[activator]; Rab2 wt GTP: 134*[activator]; Rac1 wt GTP bind: 145*[activator]

What do the screens show for `Cc1cc(C)n2nc(SCCOc3ccc(F)cc3)nc2n1`?
Cdc42 wt GTP: 68*; Rab7 wt modul: 100; Rac1 mut GTP: 82; HRas wt GTP: 73*; Rab2 wt GTP: 74*; Rac1 wt GTP bind: 68*

How did Cc1cc(NC(=O)CSc2nc3ccccc3c(=O)n2C2CCCC2)no1 do in these assays?
Cdc42 wt GTP: 102; Rab7 wt modul: 103; Rac1 mut GTP: 101; HRas wt GTP: 100; Rab2 wt GTP: 102; Rac1 wt GTP bind: 104

How did O=C(CCNS(=O)(=O)c1cccc2nsnc12)N1CCN(c2ccccn2)CC1 do in these assays?
Cdc42 wt GTP: 122*[activator]; Rab7 wt modul: 104; Rac1 mut GTP: 109; HRas wt GTP: 107; Rab2 wt GTP: 110; Rac1 wt GTP bind: 138*[activator]

Results for Cc1ccccc1C(=O)Nc1cccc(C(=O)N/N=C/c2cc(Cl)cc([N+](=O)[O-])c2O)c1 ?
Cdc42 wt GTP: 76*; Rab7 wt modul: 90; Rac1 mut GTP: 74*; HRas wt GTP: 80; Rab2 wt GTP: 77*; Rac1 wt GTP bind: 81

How did Cc1ccn2c(NCc3ccc4c(c3)OCO4)c(-c3ccc(O)cc3)nc2c1 do in these assays?
Cdc42 wt GTP: 145*[activator]; Rab7 wt modul: 82; Rac1 mut GTP: 112; HRas wt GTP: 91; Rab2 wt GTP: 100; Rac1 wt GTP bind: 135*[activator]

Results for N#CC(C#N)=C1C=CC=CN1/C(=C\c1ccccc1)C(=O)c1cccs1 ?
Cdc42 wt GTP: 81; Rab7 wt modul: 99; Rac1 mut GTP: 90; HRas wt GTP: 96; Rab2 wt GTP: 95; Rac1 wt GTP bind: 98

Results for CC(C)C(=O)Nc1ccc2nn(-c3ccccc3)nc2c1 ?
Cdc42 wt GTP: 88; Rab7 wt modul: 94; Rac1 mut GTP: 91; HRas wt GTP: 90; Rab2 wt GTP: 89; Rac1 wt GTP bind: 87

How did COc1ccc(/C=N/n2c(N)c(S(=O)(=O)c3cccs3)c3nc4ccccc4nc32)cc1OC do in these assays?
Cdc42 wt GTP: 61*; Rab7 wt modul: 75*; Rac1 mut GTP: 74*; HRas wt GTP: 56*; Rab2 wt GTP: 49*; Rac1 wt GTP bind: 57*

What do the screens show for `N#Cc1c(-c2cccc(Br)c2)cc(-c2ccco2)[nH]c1=O`?
Cdc42 wt GTP: 79*; Rab7 wt modul: 86; Rac1 mut GTP: 76*; HRas wt GTP: 83; Rab2 wt GTP: 81; Rac1 wt GTP bind: 75*

How did O=C(O)c1ccccc1Sc1ncnc2sc3c(c12)CCC3 do in these assays?
Cdc42 wt GTP: 129*[activator]; Rab7 wt modul: 107; Rac1 mut GTP: 123*[activator]; HRas wt GTP: 121*[activator]; Rab2 wt GTP: 124*[activator]; Rac1 wt GTP bind: 123*[activator]

How did COc1cc(-c2cc(=O)c3ccccc3o2)ccc1O do in these assays?
Cdc42 wt GTP: 93; Rab7 wt modul: 97; Rac1 mut GTP: 93; HRas wt GTP: 94; Rab2 wt GTP: 94; Rac1 wt GTP bind: 93

What do the screens show for `Cn1nnnc1SCC(=O)Nc1ccc2c(c1)OCO2`?
Cdc42 wt GTP: 99; Rab7 wt modul: 103; Rac1 mut GTP: 94; HRas wt GTP: 94; Rab2 wt GTP: 98; Rac1 wt GTP bind: 99

How did Fc1cccc(Nc2ncnc3[nH]ncc23)c1 do in these assays?
Cdc42 wt GTP: 88; Rab7 wt modul: 104; Rac1 mut GTP: 91; HRas wt GTP: 87; Rab2 wt GTP: 88; Rac1 wt GTP bind: 79*

How did Cc1ccc(S(=O)(=O)N2CCC(C(=O)NNC(=O)c3cccnc3)CC2)cc1 do in these assays?
Cdc42 wt GTP: 95; Rab7 wt modul: 109; Rac1 mut GTP: 93; HRas wt GTP: 96; Rab2 wt GTP: 101; Rac1 wt GTP bind: 98

Results for O=C(Cc1c(O)c2ccccc2[nH]c1=O)NC1CCCCCC1 ?
Cdc42 wt GTP: 103; Rab7 wt modul: 99; Rac1 mut GTP: 99; HRas wt GTP: 101; Rab2 wt GTP: 100; Rac1 wt GTP bind: 103

What do the screens show for `O=C(O)COc1ccccc1/C=N/Nc1ccc(S(=O)(=O)Nc2ccc(Cl)cc2)cc1[N+](=O)[O-]`?
Cdc42 wt GTP: 79*; Rab7 wt modul: 94; Rac1 mut GTP: 80; HRas wt GTP: 87; Rab2 wt GTP: 84; Rac1 wt GTP bind: 84

How did Cc1cc(NS(=O)(=O)c2ccccc2)c(C)c(Cl)c1O do in these assays?
Cdc42 wt GTP: 106; Rab7 wt modul: 98; Rac1 mut GTP: 103; HRas wt GTP: 101; Rab2 wt GTP: 101; Rac1 wt GTP bind: 105
